Screening results: PubChem BioAssay, National Center for Advancing Translational Sciences (NCATS)
Hits are enriched below; roughly 1.3% of the tested compounds scored in any of these assays.
HTT promoter inh = Primary qHTS for Identification of Small Molecule Inhibitors of Huntingtin Promoter Activity; Potency, µM (doses to about 57.5 µM), inactives show at the highest dose activity change, negative = inhibition, most hits filed as inhibitors; hit rate 0.93% among 48,000; HEK293 HTT promoter firefly luciferase reporter, 24 h; note: nearly all actives have a fitted effect of over 50% in size
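HEK293 luciferase promoter-reporter cells (2,500/well) plated 24 h, then compounds added at up to 57.5 uM final for 24 h at 37 °C. Firefly luminescence by Dual-Glo, normalized to vehicle (0%) and zero RLU (-100%).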
HTT-AS promoter = Primary qHTS for Identification of Small Molecule Activators of Huntingtin-Antisense Promoter Activity | HEK293 HTT-AS promoter firefly luciferase reporter, 24 h; response scale: percent change from vehicle, -100% = no light | Potency, µM (series often up to 57.5 µM), inactives show at the highest dose activity change, positive = activation, hits mostly activators | hit rate 0.24% among 48,000; note: nearly all actives have a fitted effect of over 55% in size
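Firefly luciferase signal from promoter-reporter HEK293 cells was scaled between vehicle (0%) and zero RLU (-100%). Compounds were tested at final concentrations of up to 57.5 uM over 24 h at 37 degrees C. PTC124 at 50 uM final served as control inhibitor.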
GALC G270D act = A Novel Cell-Based Assay to Identify Small Molecules for B -Galactocerebrosidase; hit rate 0.1% among 45,000; Potency, µM (doses to about 57.5 µM), hits mostly activators; 145M-Twi-hGALC-G270D cells (Twitcher mouse brain line with human GALC G270D), HMU-beta-Gal fluorescence, 48 h; note: 0% is about no effect; nearly all actives have a fitted effect of over 65% in size
Target sequence (P54803 whole entry G286D): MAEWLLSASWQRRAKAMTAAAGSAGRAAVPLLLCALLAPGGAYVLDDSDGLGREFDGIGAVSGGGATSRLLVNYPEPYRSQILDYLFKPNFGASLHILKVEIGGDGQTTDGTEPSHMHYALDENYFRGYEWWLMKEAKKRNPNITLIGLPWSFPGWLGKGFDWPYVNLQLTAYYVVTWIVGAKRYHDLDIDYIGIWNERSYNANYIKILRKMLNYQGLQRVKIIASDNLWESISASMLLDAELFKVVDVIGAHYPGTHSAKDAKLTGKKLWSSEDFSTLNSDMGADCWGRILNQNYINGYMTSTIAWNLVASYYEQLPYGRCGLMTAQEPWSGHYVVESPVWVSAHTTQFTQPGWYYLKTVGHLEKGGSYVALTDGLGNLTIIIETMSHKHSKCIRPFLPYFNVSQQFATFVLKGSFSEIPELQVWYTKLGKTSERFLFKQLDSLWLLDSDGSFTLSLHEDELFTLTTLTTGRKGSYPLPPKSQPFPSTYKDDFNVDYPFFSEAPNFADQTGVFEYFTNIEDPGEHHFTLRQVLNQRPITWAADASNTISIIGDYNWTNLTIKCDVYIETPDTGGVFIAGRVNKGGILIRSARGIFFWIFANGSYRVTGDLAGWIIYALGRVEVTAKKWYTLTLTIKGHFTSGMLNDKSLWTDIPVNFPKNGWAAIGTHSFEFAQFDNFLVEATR
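Fluorogenic HMU-b-Gal hydrolysis (0.1 mM final, pH 5.2 citrate-phosphate with 1 mg/mL sodium taurocholate; carbonate stop buffer) measures mutant GALC activity after compound treatment of live 145M-Twi Twitcher brain cells stably carrying human GALC-G270D, with wild-type GALC line alongside; activation sought.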
* marks the source's active call; other numbers are inactive results. Calls come from the whole dose curve; as a rule, active = well fitted curve in the direction sought with a large enough effect; inconclusive = small, poorly fitted or top-dose-only effect, or another doubt; inactive = no such curve, though single readings can be large; an effect the other way counts as inactive or inconclusive. Potency is the fitted concentration of half-maximal effect.

`CCOC(=O)c1ccc(NC(=O)c2cccn(Cc3ccc(C)cc3)c2=O)cc1` gave HTT promoter inh -1.7%, HTT-AS promoter -42.8% and GALC G270D act inactive.
`N#Cc1cc2c(nc1SCC(=O)Nc1cccc(F)c1)C1CCN2CC1` gave HTT promoter inh inconclusive, HTT-AS promoter -39.4% and GALC G270D act inactive.
`CC(C)N[C@@H]1CCn2c(=O)[nH]c3cccc(c32)[C@@H]1O` gave HTT promoter inh inconclusive and HTT-AS promoter -90.6%.
For Cc1ccc([N+](=O)[O-])[c]2c1[O][Hg]2 the results were HTT promoter inh inconclusive, HTT-AS promoter -95.7% and GALC G270D act inactive.
`Cc1ccccc1Cn1cccc(C(=O)Nc2nc3ccccc3s2)c1=O` gave HTT promoter inh 0.316µM*, HTT-AS promoter -82.3% and GALC G270D act inactive.
`CCOC(=O)c1ccc(NC(=O)c2sc3nc4c(cc3c2N)N2CCC4CC2)cc1` gave HTT promoter inh inconclusive, HTT-AS promoter -42.8% and GALC G270D act 14.1µM*.
Screening CC(=O)c1ccc(NC(=O)c2sc3nc4c(cc3c2N)N2CCC4CC2)cc1 returned HTT promoter inh -15.5%, HTT-AS promoter -22.6% and GALC G270D act inactive.
For C=C[C@@H]1CN2CCC1C[C@@H]2[C@@H](O)c1ccnc2ccccc12 (stereo partly specified) the results were HTT promoter inh inconclusive and HTT-AS promoter -63.3%.
`CCOC(=O)c1ccc(NC(=O)c2cccn(Cc3ccccc3F)c2=O)cc1` gave HTT promoter inh 1.41µM*, HTT-AS promoter -49.5% and GALC G270D act inactive.
`CCOC(=O)Nc1ccc(NCc2ccc(F)cc2)cc1N` gave HTT promoter inh -8.2% and HTT-AS promoter -28.6%.
CCCNC(=O)c1cnn2c(C)c(Cc3c(C)cc(C)cc3C)c(C)nc12 was read as HTT promoter inh 5.01µM*, HTT-AS promoter -47.4% and GALC G270D act inactive.
Screening C[C@](O)(COc1ccc(C#N)cc1)C(=O)Nc1ccc(C#N)c(C(F)(F)F)c1 returned HTT promoter inh inconclusive and HTT-AS promoter -33.0%.
`CC[C@@H]1[C@@H](C)O[C@@](O)([C@@H](C)[C@H](O)[C@H](C)[C@H]2OC(=O)C=CC=C[C@@H](C)[C@@H]([C@@H](C)[C@@H](O)[C@H](C)[C@@]3(O)C[C@H](O[C@H]4C[C@H](O)[C@H](O)[C@H](C)O4)[C@H](CC)[C@@H](C)O3)OC(=O)C=CC=C[C@@H]2C)C[C@H]1O[C@H]1C[C@H](O)[C@H](O)[C@H](C)O1` gave HTT promoter inh inconclusive and HTT-AS promoter -93.9%.
COc1cc2[nH]c(=O)n(Cc3ccc(C(=O)N4CCN(c5ccc(Cl)cc5)CC4)cc3)c(=O)c2cc1OC was read as HTT promoter inh 14.1µM*, HTT-AS promoter -49.9% and GALC G270D act inactive.
COc1cc2[nH]c(=O)n(-c3ccc(C)cc3)c(=O)c2cc1OC was read as HTT promoter inh 5.2%, HTT-AS promoter 0.8% and GALC G270D act inactive.
`O=C(Nc1nc2ccccc2s1)c1cccn(Cc2ccccc2)c1=O` gave HTT promoter inh inconclusive, HTT-AS promoter -41.3% and GALC G270D act inactive.
`CO[C@H]1CCC(O[C@H]2C[C@H]([C@]3(C)CC[C@]4(C[C@H](O)[C@@H](C)[C@@H]([C@@H](C)C=C(C)C(=O)[C@H](C)C[C@H](C)C(=O)O)O4)O3)O[C@]3(O[C@@H]([C@H]4O[C@@](O)(CO)[C@H](C)C[C@H]4C)C[C@H]3C)[C@H]2C)O[C@H]1C` (stereo partly specified) gave HTT promoter inh inconclusive and HTT-AS promoter -29.1%.
Screening COc1ccc(C(=O)N2CCN(c3nc4c(OC)cccc4s3)CC2)cc1OC returned HTT promoter inh 28.2µM*, HTT-AS promoter -26.4% and GALC G270D act inactive.
O=C(Nc1ccc2c(c1)OCCO2)c1cccn(Cc2cccc(F)c2)c1=O was read as HTT promoter inh 0.0%, HTT-AS promoter 7.0% and GALC G270D act inactive.
For CCOC(=O)c1c(C(C#N)=CN)c2ccc(Cl)c(Cl)c2n1C the results were HTT promoter inh -23.3% and HTT-AS promoter -17.2%.
`COc1cccc2c1[C@]13CCN(CC4CC4)[C@H](C2)[C@]1(OC)CCC(=O)C3` gave HTT promoter inh 1.8% and HTT-AS promoter -3.7%.
For Nc1c(C(=O)Nc2ccc(OC(F)(F)F)cc2)sc2nc3c(cc12)N1CCC3CC1 the results were HTT promoter inh 7.94µM*, HTT-AS promoter -59.9% and GALC G270D act inactive.
C=C[C@@H]1CN2CCC1C[C@H]2[C@H](O)c1ccnc2ccccc12 (stereo partly specified) was read as HTT promoter inh -17.8% and HTT-AS promoter -20.5%.
Screening Cc1cccc(Cn2cccc(C(=O)Nc3ccc(F)cc3F)c2=O)c1 returned HTT promoter inh 28.2µM*, HTT-AS promoter -33.6% and GALC G270D act inactive.
